Test results from PubChem BioAssay (Tox21).
Inconclusive results are not listed. The source made the active and inactive calls. Unless noted, calls follow the shape of the dose curve; as a rule, active = well fitted curve in the direction sought with a large enough effect in the repeat runs; inconclusive = weak or mixed curves; inactive = no such curve, though single readings can be large; an effect the other way counts as inactive or inconclusive.

Columns and labels:
[1] = target: Retinoic acid receptor RXR-alpha (Homo sapiens) (UniProt P19793); experiment: qHTS assay to identify small molecule agonists of the RXR signaling pathway (AID 1159527; calls by dose curve; also: nearly all actives have a fitted effect of over 35% in size)
Chain of Retinoic acid receptor RXR-alpha (Homo sapiens) (P19793 whole entry, looked up): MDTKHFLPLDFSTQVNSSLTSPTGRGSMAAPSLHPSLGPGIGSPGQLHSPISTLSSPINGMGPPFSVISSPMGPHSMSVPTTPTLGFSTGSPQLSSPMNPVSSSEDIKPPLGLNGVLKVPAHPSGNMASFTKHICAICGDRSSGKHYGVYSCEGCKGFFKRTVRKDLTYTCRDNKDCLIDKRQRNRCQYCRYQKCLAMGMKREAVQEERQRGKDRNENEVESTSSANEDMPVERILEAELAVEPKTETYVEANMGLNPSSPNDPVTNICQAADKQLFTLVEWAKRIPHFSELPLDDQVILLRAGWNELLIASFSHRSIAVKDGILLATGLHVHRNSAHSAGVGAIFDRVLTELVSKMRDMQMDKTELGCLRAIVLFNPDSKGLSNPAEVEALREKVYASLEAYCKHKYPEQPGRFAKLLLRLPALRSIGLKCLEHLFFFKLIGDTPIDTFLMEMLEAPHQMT
Method in brief: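 Beta-lactamase reporter assay, agonist format. Engineered HEK 293T line, charcoal-stripped FBS at 2%, overnight (16 hr) exposure, fluorescence at 460 and 530 nm after 405 nm excitation.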

[2] = qHTS assay to identify small molecule agonists of the RXR signaling pathway - cell viability counter screen (AID 1159529);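 also: HEK 293T cells carrying an RXR-alpha UAS beta-lactamase reporter; nearly all actives have a fitted effect of over 50% in size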
Method in brief: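 Same-well viability check after the LiveBLAzer FRET read: CellTiter-Glo added, luminescence measured after 30 min at room temperature. Reporter HEK 293T cells had been treated with compounds for 16 hr following a 5 hr preincubation.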

[3] = qHTS assay to identify small molecule antagonists of the retinoid acid receptor (RAR) signaling pathway - cell viability counter screen (AID 1159551); also: nearly all actives have a fitted effect of over 35% in size
Method in brief: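 ATP-based viability, C3RL4 cells, 6 h at 37 C with 1 uM final retinol co-added after compound; luminescence read 30 min post CellTiter-Glo, RT.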

[4] = qHTS assay to identify small molecule antagonists of the retinoic acid receptor (RAR) signaling pathway (AID 1159552; also: nearly all actives have a fitted effect of over 50% in size)
Method in brief: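 Readout: luciferase luminescence, 30 min post-reagent at RT. Setup: C3RL4 RARE reporter cells, compounds plus retinol 1 uM final, 6 hr incubation at 37 C and 5% CO2.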

[5] = qHTS assay to identify small molecule agonists of the retinoic acid receptor (RAR) signaling pathway (AID 1159553); details: C3RL4 RARE luciferase reporter, agonist, 6 h; activation: at 73.3 µM (top of the series)
Method in brief: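 Quantitative high-throughput format: the Tox21 10K library was tested on C3RL4 RARE-luciferase cells for 6 hr at 37 C and 5% CO2, with luminescence measured after a 30 min room-temperature reagent step.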

[6] = qHTS assay to identify small molecule antagonists of the estrogen related receptor (ERR) signaling pathway from Tox21 library - cell viability counter screen (AID 1224834); also: nearly all actives have a fitted effect of over 30% in size
Method in brief: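 Compounds in DMSO were pinned onto ERR cells that had been incubated for 6 h, and the plates were held at 37 C for 17.5 h. CellTiter-Fluor reagent was then added and fluorescence was measured after 30 min.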

[7] = target: Luciferin 4-monooxygenase (Photinus pyralis) (UniProt P08659); experiment: qHTS assay to identify small molecule inhibitors of firefly luciferase (AID 1224835); also: nearly all actives have a fitted effect of over 25% in size
Chain of Luciferin 4-monooxygenase (Photinus pyralis) (P08659 whole entry, looked up): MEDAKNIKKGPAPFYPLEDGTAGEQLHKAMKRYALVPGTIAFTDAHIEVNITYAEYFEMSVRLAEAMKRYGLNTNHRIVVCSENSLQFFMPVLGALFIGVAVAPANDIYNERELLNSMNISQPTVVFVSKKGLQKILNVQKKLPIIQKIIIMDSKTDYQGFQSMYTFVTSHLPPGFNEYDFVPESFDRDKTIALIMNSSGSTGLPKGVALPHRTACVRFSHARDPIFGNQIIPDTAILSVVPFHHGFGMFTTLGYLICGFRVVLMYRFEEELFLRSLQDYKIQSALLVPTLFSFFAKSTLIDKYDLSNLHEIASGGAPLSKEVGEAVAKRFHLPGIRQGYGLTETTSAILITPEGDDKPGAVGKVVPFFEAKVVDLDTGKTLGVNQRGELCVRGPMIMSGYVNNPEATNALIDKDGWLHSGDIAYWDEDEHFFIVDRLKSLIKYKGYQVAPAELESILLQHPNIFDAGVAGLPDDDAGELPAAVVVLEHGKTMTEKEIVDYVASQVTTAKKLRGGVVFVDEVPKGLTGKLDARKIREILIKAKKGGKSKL
Method in brief: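 Biochemical qHTS: compounds run as interplate titrations against purified firefly enzyme, with D-luciferin and ATP each at its KM concentration. Light output recorded by CCD imaging.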

[8] = qHTS assay to identify small molecule antagonists of the constitutive androstane receptor (CAR) signaling pathway - cell viability counter screen (AID 1224837); also: nearly all actives have a fitted effect of over 45% in size
Method in brief: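 Cells are seeded, rested 4 hr at 37 C/5% CO2, dosed with compound (15-point series) and 50 nM CITCO, incubated a further 23 hr, and then CellTiter-Fluor reagent is added before fluorescence is read. The line is HepG2 with stable hCAR and CYP2B6-2.2kb.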

[9] = qHTS assay to identify small molecule antagonists of the estrogen related receptor signaling pathway with the pleiotropic PPARgamma coactivator (PGC) from Tox21 10K library - cell viability counter screen (AID 1224840; active = well fitted cell-killing curve with a large enough effect in the repeat runs, not every such curve was filed as active; also: nearly all actives have a fitted effect of over 40% in size)
Method in brief: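 Cell viability is measured by CellTiter-Fluor fluorescence in PGC/ERR cells that receive compounds after a 6-hour attachment period and are then incubated 17.5 hours at 37 C.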

[10] = qHTS assay to identify small molecule agonists of the hypoxia (HIF-1) signaling pathway - cell viability counter screen (AID 1224844; calls by dose curve; also: nearly all actives have a fitted effect of over 50% in size)
Method in brief: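 Viability counter screen: HRE-bla ME-180 cells plated 5 hrs before compound addition, treated 17 hrs at 37C and 5% CO2, then CellTiter-Glo added after the FRET reporter read; luminescence after 30 min.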

[11] = qHTS assay to identify small molecule agonists of H2AX (AID 1224845; active = well fitted activation curve with a large enough effect in the signal ratio in the repeat runs, not every such curve was filed as active; the % refers to the signal ratio)
Method in brief: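 Wild-type CHO-K1 cells, plated overnight, exposed 3hr at 37C to 15 concentrations (0.76% DMSO final). Lysed, then HTRF anti-pH2AX (S139) cryptate and anti-H2AX-d2 antibodies, 24 hr room temperature; 665/620 nm emission read.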

[12] = qHTS assay to identify small molecule agonists of the hypoxia (HIF-1) signaling pathway (AID 1224846; active = well fitted activation curve with a large enough effect in the signal ratio in the repeat runs, not every such curve was filed as active; the % refers to the signal ratio)
Method in brief: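 Agonist mode reporter screen. ME-180 cells stably expressing bla under HRE control received test compounds in DMSO for 17 hrs (37C, 5% CO2), and beta-lactamase activity was then detected with the CCF4-AM FRET substrate.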

[13] = qHTS assay to identify small molecule agonists of H2AX - cell viability counter screen (AID 1224847; calls by dose curve; also: top concentration of the series differs between compounds; nearly all actives have a fitted effect of over 30% in size)
Method in brief: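 Read-out: CellTiter-Glo luminescence, 30 min RT. Cells: wild-type CHO-K1, 1000/well, 10% FBS, plated overnight at 37C. Treatment: 15 concentrations, 3 hr, 37C, 0.76% DMSO.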

[14] = qHTS assay to identify small molecule agonists of the constitutive androstane receptor (CAR) signaling pathway - cell viability counter screen (AID 1224836); also: nearly all actives have a fitted effect of over 45% in size
Method in brief: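 Compound titrations (15 concentrations) went onto HepG2-CYP2B6-hCAR cells 4 h after seeding, alongside PK11195 at a final 0.75 uM; a 23 h, 37 C/5% CO2 incubation preceded CellTiter-Fluor viability measurement.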

[15] = qHTS assay to identify small molecule antagonists of the estrogen related receptor signaling pathway with the pleiotropic PPARgamma coactivator (PGC) from Tox21 10K library (AID 1224841; call rule not given here; also: actives are mostly falling curves and most rising ones were filed inactive; nearly all actives have a fitted effect of over 50% in size)
Method in brief: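 Cells stably carrying the PGC/ERR reporter, seeded at 2,000 per well, received pin-transferred compounds 6 h post-plating. Exposure lasted 18 h at 37 C. Signal: One-Glo luminescence.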

[16] = qHTS assay to identify small molecule agonists of the estrogen related receptor signaling pathway with the pleiotropic PPARgamma coactivator (PGC) from Tox21 10K library (AID 1224842); also: nearly all actives have a fitted effect of over 15% in size
Method in brief: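 PGC/ERR reporter cell line, 2,000 cells per well, incubated 6 h at 37 C before 23 nL compound in DMSO was added. After 18 h at 37 C, One-Glo luminescence read following 30 min at room temperature.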

[17] = qHTS assay to identify small molecule antagonists of the estrogen related receptor (ERR) signaling pathway from Tox21 library (AID 1224848); also: nearly all actives have a fitted effect of over 50% in size
Method in brief: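 Compounds dissolved in DMSO are pin-transferred onto ERR reporter cells (2,000 per well) that have settled for 6 h at 37 C. Plates then incubate 18 h at 37 C before ONE-Glo luciferase reagent and a luminescence read 30 min later.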

[18] = target: Thyrotropin receptor (Homo sapiens) (UniProt P16473); experiment: qHTS assay to identify small molecule agonists of the thyroid stimulating hormone receptor (TSHR) signaling pathway (AID 1224843; calls by dose curve; also: nearly all actives have a fitted effect of over 45% in size)
Chain of Thyrotropin receptor (Homo sapiens) (P16473 whole entry, looked up): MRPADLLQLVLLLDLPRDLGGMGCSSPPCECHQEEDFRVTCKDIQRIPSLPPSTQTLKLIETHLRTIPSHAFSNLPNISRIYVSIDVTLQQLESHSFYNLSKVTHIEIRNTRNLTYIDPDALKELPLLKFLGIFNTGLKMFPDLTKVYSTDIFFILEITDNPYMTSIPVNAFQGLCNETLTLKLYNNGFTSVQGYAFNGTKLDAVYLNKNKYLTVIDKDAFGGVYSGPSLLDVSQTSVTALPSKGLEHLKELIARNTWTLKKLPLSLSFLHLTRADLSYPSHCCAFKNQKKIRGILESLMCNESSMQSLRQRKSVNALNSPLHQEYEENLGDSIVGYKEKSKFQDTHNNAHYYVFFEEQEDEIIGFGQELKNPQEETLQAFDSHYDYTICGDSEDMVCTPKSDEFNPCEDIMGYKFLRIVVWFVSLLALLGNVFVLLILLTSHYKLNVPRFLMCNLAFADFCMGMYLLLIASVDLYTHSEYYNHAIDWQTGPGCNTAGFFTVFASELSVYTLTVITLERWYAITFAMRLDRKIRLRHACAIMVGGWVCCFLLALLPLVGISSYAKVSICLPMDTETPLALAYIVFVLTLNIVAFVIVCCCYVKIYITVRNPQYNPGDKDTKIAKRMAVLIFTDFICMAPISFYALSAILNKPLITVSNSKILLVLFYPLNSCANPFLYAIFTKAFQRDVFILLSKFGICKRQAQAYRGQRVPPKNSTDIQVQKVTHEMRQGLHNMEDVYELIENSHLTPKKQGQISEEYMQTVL
Method in brief: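 HEK293/TSHR, 800 cells/well; cpd 30 min RT; add cAMP-d2 + anti-cAMP-cryptate, 1 h RT; fluorescence read on plate reader. 15-pt titration, n=3.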

[19] = target: Nuclear receptor subfamily 1 group I member 3 (Homo sapiens) (UniProt Q14994); experiment: qHTS assay to identify small molecule antagonists of the constitutive androstane receptor (CAR) signaling pathway (AID 1224838);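 also: HepG2 cells stably expressing hCAR with CYP2B6 luciferase reporter stimulated by CITCO; nearly all actives have a fitted effect of over 40% in size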
Chain of Nuclear receptor subfamily 1 group I member 3 (Homo sapiens) (Q14994 whole entry, looked up): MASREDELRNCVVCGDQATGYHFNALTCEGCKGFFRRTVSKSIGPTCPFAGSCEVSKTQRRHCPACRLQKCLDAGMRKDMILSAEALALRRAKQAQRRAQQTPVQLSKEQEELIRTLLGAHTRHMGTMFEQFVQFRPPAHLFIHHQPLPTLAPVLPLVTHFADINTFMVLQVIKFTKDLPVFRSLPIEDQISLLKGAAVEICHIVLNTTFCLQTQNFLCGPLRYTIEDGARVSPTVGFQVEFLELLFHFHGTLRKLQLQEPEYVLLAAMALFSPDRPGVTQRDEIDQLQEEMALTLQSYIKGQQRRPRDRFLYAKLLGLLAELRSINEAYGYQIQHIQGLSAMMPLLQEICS
Method in brief: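 Luminescence from a CYP2B6-2.2kb promoter reporter in hCAR-expressing HepG2 cells reflects CAR signaling. Cells received compounds at 15 concentrations and 50 nM CITCO (final), then incubated 24 h at 37 C/5% CO2.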

[20] = target: Nuclear receptor subfamily 1 group I member 3 (Homo sapiens) (UniProt Q14994); experiment: qHTS assay to identify small molecule agonists of the constitutive androstane receptor (CAR) signaling pathway (AID 1224839);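 also: HepG2 cells stably carrying human CAR and a CYP2B6 luciferase reporter; nearly all actives have a fitted effect of over 15% in size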
Method in brief: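 In this screen, CAR-driven CYP2B6 promoter activity is measured by luminescence in HepG2-CYP2B6-hCAR cells after 24 h with test compounds and 0.75 uM PK11195 (final concentration).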

Measured: Potency

CCCCCCCC[Si](OCC)(OCC)OCC
not listed: [14] | [15] | [16] | [17] | [18] | [19] | [20]
inactive: all other assays above

CC(C)(C)NCCO
not listed: [9] | [10] | [18] | [19] | [20]
inactive: all other assays above

O=P(O)(O)OCC(O)CO (centres undefined)
not listed: [14] | [18] | [19] | [20]
inactive: all other assays above

NC(Cc1c[nH]c2ccccc12)C(=O)O (centres undefined)
not listed: [7] | [15] | [16] | [17] | [19] | [20]
inactive: all other assays above

Cc1cccc(C(=O)O)c1[N+](=O)[O-]
not listed: [7] | [9] | [15] | [16] | [17]
inactive: all other assays above

CCNC(=O)NCCCOc1cccc(CN2CCCCC2)c1
not listed: [9] | [15] | [18] | [19] | [20]
inactive: all other assays above

Cc1ccc(S(=O)(=O)NC(=O)NC2CCCCCCC2)cc1
not listed: [9] | [13] | [15] | [16] | [17] | [19] | [20]
inactive: all other assays above

C[C@H]1O[C@H](O[C@H]2[C@H](O)[C@@H](O)[C@@H](O[C@H]3[C@H](O)[C@@H](O)[C@H](O)O[C@@H]3CO)O[C@@H]2CO)[C@H](O)[C@@H](O)[C@@H]1N[C@H]1C=C(CO)[C@@H](O)[C@H](O)[C@H]1O
not listed: [15] | [16] | [17] | [18] | [19] | [20]
inactive: all other assays above

COc1ccc(/C=N/NC(=O)c2ccncc2)cc1OC
not listed: [9] | [15] | [16] | [17] | [19] | [20]
inactive: all other assays above
